Activity calls are given as the source filed them.
How the values were obtained:
Albumin (Bos taurus) = Albumin (Bos taurus) (UniProt P02769); experiment: bovine serum albumin binders on microarray, profiling panel, artefact control for SMM control protein annotation, biochemical, small-molecule microarray, Alexa647 label, 635/667 nm fluorescence (AID 1118); details: BSA-A647 binding, fluorescence 635 nm, higher = more signal;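 further: score merges 667 nm emission intensity and signal-to-noise per printed compound spot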
Albumin (Bos taurus), sequence (P02769 whole entry, looked up): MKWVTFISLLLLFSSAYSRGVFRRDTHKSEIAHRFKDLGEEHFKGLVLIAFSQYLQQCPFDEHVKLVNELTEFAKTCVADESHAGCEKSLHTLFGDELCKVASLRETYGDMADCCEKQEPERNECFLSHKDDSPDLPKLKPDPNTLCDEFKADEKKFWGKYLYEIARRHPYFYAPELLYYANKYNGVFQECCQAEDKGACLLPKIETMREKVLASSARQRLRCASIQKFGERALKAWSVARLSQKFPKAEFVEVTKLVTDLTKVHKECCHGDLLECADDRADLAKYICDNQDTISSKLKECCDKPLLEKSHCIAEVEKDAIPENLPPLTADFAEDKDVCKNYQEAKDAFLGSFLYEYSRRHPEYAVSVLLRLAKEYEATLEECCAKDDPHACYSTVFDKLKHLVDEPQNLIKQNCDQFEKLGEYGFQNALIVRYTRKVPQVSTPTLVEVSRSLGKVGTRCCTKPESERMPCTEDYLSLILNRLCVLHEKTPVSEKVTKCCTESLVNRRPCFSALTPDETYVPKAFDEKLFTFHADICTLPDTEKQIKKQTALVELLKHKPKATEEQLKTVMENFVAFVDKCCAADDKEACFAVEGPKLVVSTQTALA

[1] = small-molecule microarray binders of probe aXIP, primary screen, biochemical, NeuroSMM set, 635/667 nm fluorescence (AID 1119); details: higher = more signal, called active from +8 up or from −8 down;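 further: probe is the protein aXip251-270 applied at 1 µg/mL to compound-printed slides; binding of probe to printed compounds measured as 667 nm fluorescence plus signal to noise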
[2] = small-molecule binders of probe aNOTCH3, primary screen, biochemical, small-molecule microarray, 635/667 nm fluorescence (AID 1120); details: higher = more signal;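 further: probe is a biotin-tagged antibody raised against NOTCH3 rather than NOTCH3 protein; score merges spot fluorescence near 667 nm with spot signal to noise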
[3] = small-molecule binders of probe aNOTCH2, primary screen, biochemical, small-molecule microarray, 635/667 nm fluorescence (AID 1121); details: higher = more signal;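 further: score merges feature fluorescence read at 667 nm with its signal to noise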
[4] = target: Carbonic anhydrase 2 (Homo sapiens) (UniProt P00918); experiment: CAII small-molecule binders, profiling panel, biochemical, small-molecule microarray, Alexa647-labelled CAII (AID 1122); details: CAII-A647 binding fluorescence, higher = more signal
[5] = COS7 lysate on small-molecule microarray, probe aHis, 635 nm (AID 1123); details: COS7 cell lysate, fluorescence, higher = more signal;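 further: z-score combines 667nm fluorescence intensity with signal-to-noise per printed compound spot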
[6] = compound binding in COS7 lysate, probe aLAP1, primary screen, cell lysate, small-molecule microarray (AID 1124); details: probe aLAP1, fluorescence, higher = more signal;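 further: lysate comes from COS7 cells expressing LAP1 and is applied at 0.3 µg/mL; score merges spot fluorescence near 667 nm with signal-to-noise over triplicate slides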
Sam68 (KHDRBS1) = experiment: Sam68 small-molecule binders, primary screen, biochemical, small-molecule microarray, 635 nm fluorescence (AID 1125); details: small-molecule microarray binding, higher = more signal;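 further: score merges 667 nm channel intensity with signal to noise over triplicate slides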
[7] = system: Chordin-like protein 2 (CHRDL2); experiment: CHRDL2 small-molecule binders, primary screen, biochemical, small-molecule microarray, 635 nm fluorescence (AID 1126); details: small-molecule microarray binding, fluorescence 635 nm; higher = more signal;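 further: printed compound slides probed with Chrdl2 protein at 4 µg/mL for 1 h at 4 C; score merges 667 nm emission intensity with signal to noise over three replicate slides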
[8] = target: Concanavalin-A (Canavalia ensiformis) (UniProt P02866); experiment: ConA small-molecule binders, primary screen, artefact control for SMM control protein annotation, biochemical, small-molecule microarray, Alexa647 label, 635 nm (AID 1127); details: ConA-A647 binding fluorescence, higher = more signal;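 further: z combines 667 nm emission intensity with signal-to-noise across three replicate slides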
Concanavalin-A (Canavalia ensiformis), sequence (P02866 whole entry, looked up): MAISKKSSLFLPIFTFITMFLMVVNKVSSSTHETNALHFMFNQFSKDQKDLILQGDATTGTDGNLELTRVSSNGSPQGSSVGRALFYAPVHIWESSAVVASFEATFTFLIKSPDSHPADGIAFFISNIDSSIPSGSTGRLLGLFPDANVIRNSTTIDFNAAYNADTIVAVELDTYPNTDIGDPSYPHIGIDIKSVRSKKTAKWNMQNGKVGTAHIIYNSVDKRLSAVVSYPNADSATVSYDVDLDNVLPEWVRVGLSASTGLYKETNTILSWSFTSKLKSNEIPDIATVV

[9] = anti-His antibody binders, primary screen, artefact control for SMM control protein annotation, biochemical, small-molecule microarray, 635 nm fluorescence (AID 1128); details: anti-His Alexa647 antibody binding, higher = more signal;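 further: score merges feature fluorescence with signal-to-noise for each printed compound spot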
[10] = system: Human papillomavirus type 1a E7 protein (residues 1-88); experiment: HPV1a E7 small-molecule binders, primary screen, biochemical, small-molecule microarray, residues 1-88, 635 nm (AID 1129); details: small-molecule microarray binding, fluorescence 635 nm; higher = more signal
[11] = target: Focal adhesion kinase 1 (Homo sapiens) (UniProt Q05397); experiment: small-molecule microarray binders of FAK, primary screen, biochemical, 635/667 nm fluorescence, BSA, DTT (AID 1130); details: PTK2 binding, 635 nm fluorescence, higher = more signal;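 further: composite of spot emission at 667 nm and signal to noise over triplicate slides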
Focal adhesion kinase 1 (Homo sapiens), sequence (Q05397 whole entry, looked up): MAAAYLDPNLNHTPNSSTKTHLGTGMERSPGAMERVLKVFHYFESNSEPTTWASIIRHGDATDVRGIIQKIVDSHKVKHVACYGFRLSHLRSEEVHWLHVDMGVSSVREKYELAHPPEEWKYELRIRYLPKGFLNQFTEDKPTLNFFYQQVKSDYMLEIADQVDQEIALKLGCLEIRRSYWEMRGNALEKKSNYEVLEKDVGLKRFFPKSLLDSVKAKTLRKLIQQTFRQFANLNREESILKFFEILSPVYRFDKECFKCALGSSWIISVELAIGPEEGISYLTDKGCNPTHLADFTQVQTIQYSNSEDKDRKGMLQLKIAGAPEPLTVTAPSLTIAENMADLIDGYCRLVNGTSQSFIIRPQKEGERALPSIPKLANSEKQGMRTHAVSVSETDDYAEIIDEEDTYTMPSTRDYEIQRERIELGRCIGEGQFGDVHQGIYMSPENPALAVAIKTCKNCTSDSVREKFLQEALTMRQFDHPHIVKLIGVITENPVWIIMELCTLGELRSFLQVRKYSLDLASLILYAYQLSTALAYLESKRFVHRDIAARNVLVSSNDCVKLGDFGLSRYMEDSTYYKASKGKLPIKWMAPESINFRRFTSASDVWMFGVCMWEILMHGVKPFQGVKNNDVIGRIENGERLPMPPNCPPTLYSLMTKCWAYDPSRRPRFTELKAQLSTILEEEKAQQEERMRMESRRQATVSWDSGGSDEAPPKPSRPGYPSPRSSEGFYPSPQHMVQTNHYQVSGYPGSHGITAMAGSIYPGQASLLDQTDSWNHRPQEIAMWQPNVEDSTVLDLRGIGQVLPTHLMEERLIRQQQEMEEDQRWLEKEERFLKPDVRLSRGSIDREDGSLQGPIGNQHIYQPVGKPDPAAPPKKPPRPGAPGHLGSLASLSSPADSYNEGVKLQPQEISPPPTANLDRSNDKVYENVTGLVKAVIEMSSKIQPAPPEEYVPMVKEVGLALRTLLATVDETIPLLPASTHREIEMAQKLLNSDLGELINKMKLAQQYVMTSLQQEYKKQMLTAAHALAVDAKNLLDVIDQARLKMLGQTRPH

[12] = system: Fibrinogen (Alexa647-labelled); experiment: fibrinogen binders on compound microarrays, profiling panel, artefact control for SMM control-protein annotation, biochemical, small-molecule microarray, 635/667 nm fluorescence (AID 1131); details: fibrinogen-A647 binding fluorescence, higher = more signal;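 further: z-score merges 667 nm fluorescence with per-spot signal-to-noise over triplicate slides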
[13] = target: Follistatin (Homo sapiens) (UniProt P19883); experiment: follistatin binders on small-molecule microarrays, primary screen, biochemical, small-molecule microarray, 635/667 nm fluorescence (AID 1132); details: FST binding, 635 nm fluorescence, higher = more signal
Follistatin (Homo sapiens), sequence (P19883 whole entry, looked up): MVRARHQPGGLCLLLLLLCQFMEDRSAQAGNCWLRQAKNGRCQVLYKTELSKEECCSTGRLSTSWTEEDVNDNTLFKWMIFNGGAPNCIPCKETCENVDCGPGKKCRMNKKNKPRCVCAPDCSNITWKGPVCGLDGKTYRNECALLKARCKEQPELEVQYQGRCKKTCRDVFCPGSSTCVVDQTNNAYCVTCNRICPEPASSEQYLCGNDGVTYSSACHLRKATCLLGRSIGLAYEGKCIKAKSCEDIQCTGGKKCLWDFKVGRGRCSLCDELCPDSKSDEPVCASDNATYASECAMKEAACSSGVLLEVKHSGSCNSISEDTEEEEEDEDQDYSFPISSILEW

[14] = target: Fibroblast growth factor 2 (Homo sapiens) (UniProt P09038); experiment: FGF2 binders on small-molecule microarrays, primary screen, biochemical, small-molecule microarray, 635/667 nm fluorescence (AID 1133); details: small-molecule microarray binding, FGF2, fluorescence 635/667; higher = more signal
Fibroblast growth factor 2 (Homo sapiens), sequence (P09038 whole entry, looked up): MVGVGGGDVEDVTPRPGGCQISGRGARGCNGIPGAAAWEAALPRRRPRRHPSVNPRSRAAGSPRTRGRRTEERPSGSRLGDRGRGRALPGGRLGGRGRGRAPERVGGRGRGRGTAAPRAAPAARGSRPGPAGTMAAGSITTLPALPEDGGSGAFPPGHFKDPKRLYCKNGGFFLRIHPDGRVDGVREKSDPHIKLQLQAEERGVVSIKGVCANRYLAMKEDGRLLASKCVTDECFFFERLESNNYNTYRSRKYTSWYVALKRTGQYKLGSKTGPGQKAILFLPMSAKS

[15] = mitochondrial membrane potential change in A549 cells, profiling panel, cell-based, JC-1 fluorescence, basal, 24 h, 100 nL (AID 1138); details: higher = more signal;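 further: A549 lung adenocarcinoma cells under basal conditions with no added stimulus; test concentration not given here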
Lefty1 = Lefty1 binders on small-molecule microarrays, primary screen, biochemical, small-molecule microarray, 635/667 nm fluorescence (AID 1139); details: small-molecule microarray binding, fluorescence 635/667; higher = more signal
[16] = system: wheat germ agglutinin (Triticum aestivum), Alexa647-labelled; experiment: wheat germ agglutinin binders on compound microarrays, profiling panel, artefact control for SMM control-protein annotation, biochemical, small-molecule microarray, 635/667 nm fluorescence (AID 1140); details: WGA-A647 binding, 635 nm fluorescence, higher = more signal;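 further: score merges 667 nm feature emission with signal to noise over triplicate slides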
[17] = target: Luciferin 4-monooxygenase (Photinus pyralis) (UniProt P08659); experiment: firefly luciferase enzyme inhibitors, primary screen, biochemical, luminescence, purified enzyme, 2006 set (AID 1141); details: SteadyGlo luminescence, 30 min, higher = more signal, called active from +8 up or from −8 down;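 further: cell-free assay with purified firefly luciferase at 100 ng per well in PBS; test concentration not given here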
Luciferin 4-monooxygenase (Photinus pyralis), sequence (P08659 whole entry, looked up): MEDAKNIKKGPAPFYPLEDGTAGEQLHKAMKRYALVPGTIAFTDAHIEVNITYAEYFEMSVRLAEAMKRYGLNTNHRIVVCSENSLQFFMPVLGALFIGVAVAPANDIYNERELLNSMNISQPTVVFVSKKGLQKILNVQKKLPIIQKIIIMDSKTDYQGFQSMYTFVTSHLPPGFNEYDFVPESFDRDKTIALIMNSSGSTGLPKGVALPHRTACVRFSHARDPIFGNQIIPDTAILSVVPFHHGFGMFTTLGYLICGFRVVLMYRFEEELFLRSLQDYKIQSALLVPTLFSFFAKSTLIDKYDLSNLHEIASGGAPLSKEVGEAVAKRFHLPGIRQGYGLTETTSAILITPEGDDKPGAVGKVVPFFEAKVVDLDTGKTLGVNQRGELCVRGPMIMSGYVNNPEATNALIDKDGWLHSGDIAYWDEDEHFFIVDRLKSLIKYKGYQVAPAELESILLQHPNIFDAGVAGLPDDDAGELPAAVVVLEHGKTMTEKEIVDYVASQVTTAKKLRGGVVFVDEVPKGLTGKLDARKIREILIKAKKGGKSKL

Structure (SMILES)	composite z-score (Albumin (Bos taurus))	composite Z-score [1]	composite z-score [2]	composite z-score [3]	composite z-score [4]	composite z-score [5]	composite z-score [6]	composite z-score (Sam68 (KHDRBS1))	composite z-score [7]	composite z-score [8]	composite z-score [9]	composite z-score [10]	composite z-score [11]	composite z-score [12]	composite z-score [13]	composite z-score [14]	z-score [15]	composite z-score (Lefty1)	composite z-score [16]	z-score [17]
COC(=O)[C@@]1(Cc2ccc(F)cc2)[C@H]2c3cc(C(=O)N(C)C)n(Cc4cccc5ccccc45)c3C[C@H]2CN1C(=O)c1ccccc1	0.617	0.0828 (inactive)	0.223	0.168	0.86	4.13	0.881	0.343	-0.967	0.162	0.497	1.11	0.705	0.338	0.137	-0.617	0.319	-0.446	0.115	4.74 (inactive)
COc1ccc(C#Cc2ccc3c(c2)[C@]2(C(=O)N3)[C@H](c3ccccc3OCCO)N3[C@H](c4ccccc4)[C@H](c4ccccc4)OC(=O)[C@H]3[C@@H]2C(=O)NC[C@H](O)c2ccccc2)cc1	0.579	-0.419 (inactive)	0.11	-0.0942	0.373	1.98	0.359	1.32	-0.0767	1.07	1.05	1.14	1.31	0.848	1.27	1.62	-1.25	1.06	0.319	0.412 (inactive)
C=CCOC(=O)[C@@H]1[C@H]2C(=O)O[C@H](c3ccccc3)[C@H](c3ccccc3)N2[C@H](c2ccc(OCCOC(=O)[C@@H]3C[C@@H]4C(=O)N[C@@H](CC(C)C)C(=O)N4[C@@H]3c3ccc(O)cc3)cc2)[C@@]12C(=O)Nc1ccc(I)cc12	-0.766	0.207 (inactive)	1.3	0.443	0.536	1.37	0.166	1.28	1.1	1.17	1.52	1.2	0.601	0.666	1.44	1.26	-1.58	1.44	0.182	-0.248 (inactive)
COCCOC(=O)N1C(=O)[C@@]2(c3cc(C#CCNC(N)=O)ccc31)[C@H](C(=O)Nc1nc3ccccc3s1)[C@H]1C(=O)O[C@H](c3ccccc3)[C@H](c3ccccc3)N1[C@@H]2c1ccc(O)cc1	-0.376	-0.263 (inactive)	0.0203	-0.0094	0.214	0.734	0.16	1.02	0.306	1.1	0.216	0.93	0.164	0.9	1.31	0.802	-2.44	0.392	0.934	-0.518 (inactive)
C=C(C(=O)CC[C@@H](OC(=O)c1ccccc1-c1ccccc1C(=O)O)c1cccc(OCCO)c1)C(C)C	-0.757	-0.88 (inactive)	0.107	-0.0402	0.555	0.139	1.2	0.152	1.26	-0.539	0.256	-0.481	-0.285	-0.0661	1.53	1.54	0.282	1.69	0.58	-1.62 (inactive)
